{"source": "the supplement of paper PMC9337992", "note": "± gives the standard deviation of the averaged measurements.", "data": [{"tested_on": "MDAMB231", "assay": "cell proliferation (confluence) relative to DMSO control; higher = less growth inhibition", "conditions": "5 uM; 6 d", "procedure": "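Epigenetic chemical probe screen: 15 TNBC cell lines, 500 cells per well in 384-well plates, treated with 5 uM of each of 36 SGC probes for 6 d. Confluency was imaged by IncuCyte ZOOM and normalised to DMSO control wells. Four replicate wells per compound.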", "units": {"cell proliferation": "%"}, "values": [{"smiles": "CCN(C(=O)CO)[C@H]1CN(/C(=N\\C#N)Nc2cccc(OC(F)F)c2)N=C1c1ccc(Cl)c(Cl)c1", "cell proliferation": "98.31 ± 0.72"}, {"smiles": "CC(C)Oc1ccc(-c2c[nH]cc2CN(C)CCN)cc1", "cell proliferation": "46.8 ± 5.9"}, {"smiles": "COc1ccccc1S(=O)(=O)Nc1ccc2c(c1)CN(C)C(=O)N2", "cell proliferation": "67.9 ± 8.3"}, {"smiles": "Cn1cc(CCn2cnc(-c3cnn(C)c3)c2-c2ccc(C#N)cc2)cn1", "cell proliferation": "96.4 ± 3.1"}, {"smiles": "Cc1nnc2c3ccccc3c(N[C@@H](C)[C@H](c3ccccc3)N(C)C)nn12", "note": "[L-moses]", "cell proliferation": "88.6 ± 8.2"}, {"smiles": "COc1cc2c(NC3CCN(C(C)C)CC3)nc(C3CCCCC3)nc2cc1OCCCN1CCCC1", "cell proliferation": "99.05 ± 0.52"}, {"smiles": "COc1ccc(CCc2nc3cc(-c4c(C)noc4C)ccc3n2C[C@H](C)N2CCOCC2)cc1Cl", "cell proliferation": "90.9 ± 1.5"}, {"smiles": "CCCc1cc(C)[nH]c(=O)c1CNC(=O)c1cc(-c2ccc(N3CCN(C(C)C)CC3)nc2)cc2c1cnn2C(C)C", "cell proliferation": "57.1 ± 6.4"}, {"smiles": "COc1c(C)cc(NC(=O)c2nn(Cc3ccc(F)cc3)c3c2CN(C(=O)c2ccc[nH]2)C[C@]3(C)C(N)=O)cc1C", "cell proliferation": "95.7 ± 2.2"}, {"smiles": "O=C(NC[C@H](O)CN1CCc2ccccc2C1)c1ccnc(NC2CCC2)c1", "cell proliferation": "45 ± 5.1"}, {"smiles": "COc1cc(-c2cn(C)c(=O)c3cnccc23)c(OC)cc1CN(C)C", "cell proliferation": "96.6 ± 1.5"}, {"smiles": "CCOC(=O)CCNc1cc(N2CCc3ccccc3CC2)nc(-c2cccnc2)n1", "cell proliferation": "98.88 ± 0.33"}, {"smiles": "CCOC(=O)CCNc1cc(N2CCc3ccccc3CC2)nc(-c2ccccn2)n1", "cell proliferation": "31.7 ± 7.8"}, {"smiles": "O=C(NCC(=O)N1CCCC1)Nc1ccc2cnccc2c1", "cell proliferation": "81.5 ± 7.2"}, {"smiles": "O=C(/C=C/N1C[C@H]2C[C@@H]1CN2c1ccccn1)c1ccccc1O", "cell proliferation": "99.17 ± 0.39"}, {"smiles": "CN(C)[C@H]1CN(C2CCc3cccc(F)c32)C[C@@H]1c1ccc(N2CCN(S(C)(=O)=O)CC2)cc1", "note": "(some centres not stated)", "cell proliferation": "99.19 ± 0.27"}, {"smiles": "CCn1cc(-c2cccc(C(F)(F)F)c2)c2sc(C(=N)NC3CCS(=O)(=O)CC3)cc2c1=O", "cell proliferation": "89.7 ± 4"}, {"smiles": "COc1cc2c(cc1OCCCN1CCCC1)N=C(N)C21CCC1", "cell proliferation": "96 ± 1.6"}, {"smiles": "O=C(c1ccc(C(=O)N2CCC(N3CCCC3)CC2)c(Nc2ccccc2)c1)N1CCC(N2CCCC2)CC1", "cell proliferation": "99.13 ± 0.17"}, {"smiles": "CC(C)Oc1ccc(-c2c[nH]cc2CN(C)CCO)cc1", "cell proliferation": "86.1 ± 7.1"}, {"smiles": "CCCOc1ccn2c(C(C)=O)cc(-c3ccccc3S(C)(=O)=O)c2c1", "cell proliferation": "96.7 ± 2.7"}, {"smiles": "CC[C@H](C)n1cc(C)c2c(C(=O)NCc3c(C)cc(C)[nH]c3=O)cc(-c3ccc(N4CCNCC4)nc3)cc21", "cell proliferation": "98.5 ± 1.6"}, {"smiles": "O=C([C@@H](Cc1cccc(C(F)(F)F)c1)NS(=O)(=O)c1cc(F)c2c(c1)CCNC2)N1CCCC1", "cell proliferation": "87 ± 14"}, {"smiles": "CCCc1cc(C)n(C)c(=O)c1CN(C)C(=O)c1cc(-c2ccc(N3CCN(C(C)C)CC3)nc2)cc2c1cnn2C(C)C", "cell proliferation": "99.29 ± 0.32"}, {"smiles": "CNCCN1CCC(OCc2ccccc2)CC1", "cell proliferation": "82 ± 5.4"}, {"smiles": "Cc1cc(=O)n(C)c2cc(N3C(=O)CC[C@H](NS(=O)(=O)CC(C)C)[C@H]3c3ccc(Cl)cc3)ccc12", "cell proliferation": "95.9 ± 3.5"}, {"smiles": "CCCc1cc(C)[nH]c(=O)c1CNC(=O)c1cc(-c2ccnc(N3CCN(C)CC3)c2)cc2c1cnn2C(C)C", "cell proliferation": "99.683 ± 0.051"}, {"smiles": "COc1cc(C#N)ccc1S(=O)(=O)Nc1ccc2c(c1)cc(C)c(=O)n2C", "cell proliferation": "95.9 ± 4.5"}, {"smiles": "COc1ccccc1C(=O)Nc1cc2c(cc1N1CCCC1)n(C)c(=O)n2C", "cell proliferation": "91.8 ± 5.7"}, {"smiles": "CC(C)N(CCCNC(=O)Nc1ccc(C(C)(C)C)cc1)C[C@H]1O[C@@H](n2cc(Br)c3c(N)ncnc32)[C@H](O)[C@@H]1O", "cell proliferation": "99.63 ± 0.16"}, {"smiles": "CCC(=O)N1CCOc2c(cc(-c3ccc(OC)c(OC)c3)cc2OC[C@H]2CCCN(C)C2)C1", "cell proliferation": "79.2 ± 5.1"}, {"smiles": "Clc1cc2c(NC3CCCC3)nnc(-c3ccncc3)c2cc1Cl", "cell proliferation": "98.72 ± 0.35"}]}]}
